Among all 310,000 compounds or so, about 1,200 (0.39%) were called active. No rule for the calls is given here. A selection follows. Potency and affinity values are given separately.
What follows are compounds tested against Large T antigen (Simian virus 40) (UniProt P03070) (assay: TAg ATPase/helicase activity blockers – biochemical (AID 1903)). Details: SV40 large T antigen ATPase/helicase inhibition assay; at 20 µM; stronger effect = higher value.
Sequence of Large T antigen (Simian virus 40) (P03070 whole entry, looked up): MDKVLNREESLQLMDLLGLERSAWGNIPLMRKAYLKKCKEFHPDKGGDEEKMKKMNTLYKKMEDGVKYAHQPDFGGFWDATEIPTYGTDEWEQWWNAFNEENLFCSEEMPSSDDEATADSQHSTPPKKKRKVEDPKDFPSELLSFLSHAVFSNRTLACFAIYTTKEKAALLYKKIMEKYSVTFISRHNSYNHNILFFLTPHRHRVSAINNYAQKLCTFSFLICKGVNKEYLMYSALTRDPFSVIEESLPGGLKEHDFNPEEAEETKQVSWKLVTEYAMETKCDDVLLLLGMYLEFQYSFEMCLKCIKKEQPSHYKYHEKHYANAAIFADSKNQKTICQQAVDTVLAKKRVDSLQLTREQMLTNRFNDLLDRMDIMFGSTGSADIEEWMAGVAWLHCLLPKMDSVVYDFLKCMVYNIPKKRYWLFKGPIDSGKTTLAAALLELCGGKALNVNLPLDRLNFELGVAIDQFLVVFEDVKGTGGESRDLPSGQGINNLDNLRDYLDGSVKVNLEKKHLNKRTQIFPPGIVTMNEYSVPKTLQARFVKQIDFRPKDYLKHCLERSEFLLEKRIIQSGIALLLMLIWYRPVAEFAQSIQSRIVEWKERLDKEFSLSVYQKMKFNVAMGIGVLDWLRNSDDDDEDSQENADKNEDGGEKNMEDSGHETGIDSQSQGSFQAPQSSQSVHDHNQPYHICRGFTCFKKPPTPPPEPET

inhibition, inactive:
Cc1nonc1OCCNCc1c(C(=O)N(C)C)nc2ccc(Cl)cn12 6.84%, C(=C\c1ccco1)/C=N/n1cnnc1 21.7%, C(/C=C/c1ccco1)=N/N1CCN(c2ccccc2)CC1 7.94%, S=c1[nH]nc(-c2ccncc2)n1/N=C/C=C/c1ccco1 28.8%, Cc1ccc(N/N=C/C=C/c2ccco2)cc1 12.9%, S=c1[nH]nc(-c2ccc(Cl)cc2)n1/N=C/c1ccco1 35.9%, O=C1OC(c2ccc(Cl)cc2)=N/C1=C\C=C\c1ccco1 58.1%, Cc1ccccc1-n1nc2c(c1NC(=O)c1ccc3c(c1)OCO3)CS(=O)(=O)C2 5.82%, CC(=O)Nc1ccc(N(C(=O)c2ccccn2)C(C(=O)NC2CCCCC2)c2ccc(F)cc2)cc1 (stereo unspecified) 5.17%, Cc1ccc2[nH]c(=O)c(C(c3nnnn3C(C)(C)C)N(Cc3ccco3)CC3CCCO3)cc2c1 (stereo unspecified) 9.73%, Cc1occc1C(=O)Nc1sc2c(c1C(N)=O)CCC(C(C)(C)C)C2 (stereo unspecified) 16.6%, COc1cc(OC)c(N(C)S(=O)(=O)c2cccc(C(=O)OCc3c(C)noc3C)c2)cc1Cl 5.27%, Cc1ccc(N2C(=O)C3CCC(C)(C2=O)C3(C)C)cc1 (stereo unspecified) 1.07%, O=C(Cn1cnc2ccccc2c1=O)Nc1nc2ccccc2s1 4.55%, Cc1nnsc1C(=O)N1CCCC(C(=O)c2ccc(C(F)(F)F)cc2)C1 (stereo unspecified) -2.34%, Cc1cccc(OCC(=O)N2CCN(c3nnc(-c4ccccc4)c4ccccc34)CC2)c1 12.7%, CCn1cc(C(=O)NCC(C)C)c(=O)c2cc(F)c(N3CCN(C)CC3)cc21 15.3%, COc1cc(OC)cc(C(=O)NCC2CCCN(C(=O)c3csc(C(C)C)n3)C2)c1 (stereo unspecified) 12.6%, Cc1ccc(COc2ccc(S(=O)(=O)N3CCCC3)cc2C(N)=O)cc1 4.61%, O=C(Nc1ccc(F)cc1)Oc1ccc[nH]c1=O 9.86%, COc1ccccc1N1CCN(C(=O)/C=C/c2ccc(C)cc2)CC1 9.93%, CCc1ccc2[nH]c(=O)c(CN(CC3CCCO3)C(=S)NCc3ccco3)cc2c1 (stereo unspecified) 10.7%, O=C(CSc1n[nH]c(=O)n1Cc1ccco1)Nc1ccccc1Cl 12.1%, N=c1n(CCO)c2ccccc2n1CCN1CCCCC1 6.21%, COc1ccc(N2C(=O)c3ccccc3NC23CCCC3)cc1 5.28%, COc1ccc(N2C(=O)c3ccccc3NC23CCCCC3)cc1 -1.05%
